# Several values for one entry are separate records, joined by “and”; a condition that tells them apart may be missing. Equal values may be shown once. Inconclusive results are not listed. A structure can be active in one record and inactive in another. Activity calls are given as the source filed them. How the source made its calls, unless noted: active means hit-call score of the fitted dose curve at least 0.9, where 1 is the maximum; inconclusive means response in the unintended direction; inactive means score below 0.9.
# Experiments:
# [1] = Tanguay_ZF_120hpf_TRUN_legacy: (Legacy) Oregon State University Tanguay Lab 120 Hour Post-fertilization zebrafish Assay for Truncated Body (AID 2283655)
# Procedure, shortened: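 Tropical 5D wild-type embryos, dechorionated with pronase at 4 hpf, were placed singly in wells at 6 hpf and statically exposed at 28C until 120 hpf, final DMSO 0.64%. Truncated body was scored present/absent by brightfield microscopy.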
# [2] = Tanguay_ZF_120hpf_NC_legacy: (Legacy) Oregon State University Tanguay Lab 120 Hour Post-fertilization zebrafish Assay for Notochord and Tail Malformation (AID 2283656)
# Procedure, shortened: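 Dechorionated 5D zebrafish, 1/well from 6 hpf; static exposure to 120 hpf, 28C, sealed, dark; final DMSO 0.64% v/v. NC scored binary (present/absent); dead embryos not scored. Fit vs DMSO baseline, gain direction.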
# [3] = test system: Thyroperoxidase (TPO), gene 54314; experiment: CCTE_Simmons_AUR_rTPO: CCTE's Amplex UltraRed Assay for Thyroperoxidase (TPO) Inhibition, Simmons Lab (AID 2283662);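 further: potency for loss of signal meaning inhibition of peroxidase activity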
# Procedure, shortened: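 Endpoint is decreased Amplex UltraRed fluorescence after a 30-min, 37C reaction of rat thyroid microsomes with 300 uM H2O2. Eight test concentrations (5 nM–87.5 uM final) in 0.5% DMSO, three biological replicates each.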
# [4] = CCTE_Simmons_CellTiterGLO_HEK293T: Viability Assessment in CCTE's Assays for Thyroperoxidase (TPO) Inhibition, Simmons Lab (AID 2283665);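 on AC50: cells exposed to compound for 24 h before readout; actives reduce ATP signal below DMSO vehicle meaning cytotoxicity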
# Procedure, shortened: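 Cytotoxicity counter-screen: human HEK293T cells in low-serum (1% FBS) medium receive test chemical, 5 nM to 87.5 uM final, for 24 h; ATP is quantified by luciferase luminescence.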
# [5] = Tanguay_ZF_120hpf_TR_legacy: (Legacy) Oregon State University Tanguay Lab 120 Hour Post-fertilization zebrafish Assay for Touch Response (AID 2283667)
# Procedure, shortened: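 Tropical 5D wild-type zebrafish embryos were exposed statically in sealed, foil-covered plates at 28C until 120 hpf, with 0.64% (vol/vol) final DMSO. Touch response was scored as present or absent; embryos that died were not scored.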
# [6] = CCTE_Padilla_ZF_144hpf_TERATOSCORE: (Legacy) CCTE's 144 Hour Post-fertilization zebrafish Assay Teratoscore, Padilla Lab (AID 2283679; active means hit-call score of the fitted dose curve at least 0.9, where 1 is the maximum; inactive means score below 0.9;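 on AC50: zebrafish embryos with chorions exposed by immersion from 6-8 hpf to 5 dpf with daily renewal; teratogenicity score from eye scoring of death hatching and malformations at 144 hpf; higher score means more developmental defects relative to DMSO baseline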)
# Procedure, shortened: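 Larvae scored by eye at 144 hpf for death, hatching and malformations after a day in clean Hanks'. Before that, daily-renewed exposure at 80 uM (0.4% DMSO, 26C) from roughly 6-8 hpf through 5 dpf, 4 embryos per chemical.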
# [7] = STM_H9_OrnithineISnorm_perc: Stemina devTOX quickPredict H9 human embryonic stem cell (hESC)-based Assay for Ornithine (ORN) Metabolite Biomarker, Normalized (AID 2283712; active means hit-call score of the fitted dose curve at least 0.9, where 1 is the maximum; inactive means score below 0.9;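 further: ornithine released into spent medium during last day measured by mass spectrometry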)
# Procedure, shortened: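 Cells: undifferentiated H9 hESC. Dosing: 72 h, media replaced every 24 h. Sample: final 24-h conditioned media, 40% acetonitrile. Read: UPLC-HRMS ornithine area vs 13C standard, % DMSO control.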
# [8] = STM_H9_CystineISnorm_perc: Stemina devTOX quickPredict H9 human embryonic stem cell (hESC)-based Assay for Cystine (CYSS) Metabolite Biomarker, Normalized (AID 2283713; active means hit-call score of the fitted dose curve at least 0.9, where 1 is the maximum; inactive means score below 0.9)
# Procedure, shortened: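 Secreted cystine was measured by UPLC-HRMS in H9 hESC medium after 72h compound exposure with 24-hourly replenishment. Values are standard-normalized areas relative to 0.1% DMSO.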
# [9] = STM_H9_OrnCyssISnorm_ratio: Stemina devTOX quickPredict H9 human embryonic stem cell (hESC)-based Assay for Ornithine (ORN):Cystine (CYSS) Ratio (AID 2283714)
# Procedure, shortened: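 Undifferentiated H9 hESCs were exposed to compound for 72h with media and chemical replaced every 24h. Final 24-h conditioned media were deproteinized and analysed by UPLC-HRMS. ORN and CYSS peak areas were normalized to C13 internal standards and the ratio taken versus 0.1% DMSO.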
# [10] = Tanguay_ZF_120hpf_ActivityScore_legacy: (Legacy) Oregon State University Tanguay Lab 120 Hour Post-fertilization zebrafish Assay Score for Activity (AID 2283742)
# Procedure, shortened: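 Tropical 5D wild-type zebrafish embryos, dechorionated with pronase at 4 hpf, were exposed singly from 6 hpf to 120 hpf statically at 28C in 0.64% DMSO. Malformations and mortality were scored as binary by brightfield, with the activity score combining 18 morphology components.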
# [11] = ArunA_Migration_hNP: ArunA Biomedical's Oris Neuroprogenitor (hNP) Cell Migration Assay (AID 2283754)
# Procedure, shortened: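 Human H9-derived hNP1 neuroprogenitors on Matrigel with LIF/bFGF, plated around seeding stoppers for 16 h at 37C; stoppers removed at start of 72 h chemical exposure. Calcein-AM staining, fluorescence 494/517 nm in detection zone; loss-of-signal vs DMSO; cytochalasin D control.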
# [12] = ArunA_Migration_hNC: ArunA Biomedical's Oris Neural Crest (hNC) Cell Migration Assay (AID 2283755)
# Procedure, shortened: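 Human H9-derived neural crest stem cells, 60,000/well on Matrigel, 16 h at 37C, then 72 h chemical exposure after seeding-stopper removal. Migration into detection zone read as calcein-AM fluorescence (ex494/em517), relative to DMSO.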
# [13] = ArunA_NOG_NucleusCount: ArunA Biomedical's Neurite Outgrowth (NOG) Assay for Nucleus Count (AID 2283756)
# Procedure, shortened: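 Human H9-derived differentiated neurons were exposed for 48 h right after seeding. Hoechst-stained nuclei gated by size and intensity were counted by automated high-content imaging as viable neurons. Loss of signal vs DMSO.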
# [14] = Tanguay_ZF_120hpf_SWIM_legacy: (Legacy) Oregon State University Tanguay Lab 120 Hour Post-fertilization zebrafish Assay for Swim Bladder Malformation (AID 2283654);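 further: swim bladder malformation in each larva scored yes or no under brightfield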
# Procedure, shortened: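 Dechorionated Tropical 5D wild-type embryos, placed singly from 6 hpf, were statically exposed at 28C to 120 hpf with 0.64% DMSO final; swim bladder malformation was scored present/absent by brightfield microscopy, gain of signal relative to DMSO controls.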
# [15] = CEETOX_H295R_MTT_cell_viability: Viability Assessment in the CeeTox HT-H295R MTT Assay (AID 2283718; active means hit-call score of the fitted dose curve at least 0.9, where 1 is the maximum; inactive means score below 0.9)
# Procedure, shortened: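 H295R cells prestimulated 48 h with 10 uM forskolin, then exposed 48 h to test chemical (0.1% DMSO final). Viability by MTT (0.5 mg/ml, 4 h, 37 C), absorbance 570/650 nm; percent change versus DMSO, bidirectional fit.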
# [16] = read-out: solute carrier (SLC10A1), SLC10A1 (gene 6554); experiment: LTEA_HepaRG_SLC10A1: Life Technologies and Expression Analysis (LTEA) Assay for solute carrier (SLC10A1) using HepaRG (AID 2283657; active means hit-call score of the fitted dose curve at least 0.9, where 1 is the maximum; inactive means score below 0.9); conditions: mRNA level, 48 h; actives raise or lower the signal
# Procedure, shortened: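 Differentiated HepaRG cells were plated 48 h, then exposed in serum-free induction medium for 48 h to 8 concentrations (top 100 uM, half-log steps, 0.5% DMSO). SLC10A1 mRNA was quantified by qRT-PCR normalized to ACTB, GAPDH, POLR2A; bidirectional fit versus DMSO.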
# [17] = read-out: matrix metalloproteinase-1 (MMP1), MMP1 (gene 4312); experiment: LTEA_HepaRG_MMP1: Life Technologies and Expression Analysis (LTEA) Assay for matrix metalloproteinase-1 (MMP1) using HepaRG (AID 2283658; active means hit-call score of the fitted dose curve at least 0.9, where 1 is the maximum; inactive means score below 0.9); conditions: mRNA level, 48 h; actives raise or lower the signal
# Procedure, shortened: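 Differentiated HepaRG cells, plated 48 h then switched to serum-free induction medium, were exposed in duplicate for 48 h to eight half-log concentrations up to 100 uM in 0.5% DMSO; MMP1 mRNA measured by qRT-PCR, normalized to ACTB, GAPDH, POLR2A.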
# [18] = read-out: Cytochrome P450 (CYP24A1_1), CYP24A1 (gene 1591); experiment: LTEA_HepaRG_CYP24A1_1: Life Technologies and Expression Analysis (LTEA) Assay for Cytochrome P450 (CYP24A1_1) using HepaRG (AID 2283671; active means hit-call score of the fitted dose curve at least 0.9, where 1 is the maximum; inactive means score below 0.9); conditions: mRNA level, 48 h; actives raise or lower the signal
# Procedure, shortened: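 HepaRG, 48 h exposure, 8-pt half-log series from 100 uM in 0.5% DMSO, duplicates. Readout: TaqMan qRT-PCR of CYP24A1 mRNA, housekeeping-normalized (ACTB/GAPDH/POLR2A). Bidirectional curve fit vs DMSO baseline.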
# [19] = ArunA_CellTiter_hNP: Viability Assessment in the ArunA Biomedical's Oris Neural Crest (hNC) Cell Migration Assay (AID 2283753)
# Procedure, shortened: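 H9-derived hNP1 neuroprogenitors, 60,000/well on Matrigel, cultured 16 h, then 72 h chemical exposure in test medium. Cell titer via CellTiter Aqueous One; positive-direction fit vs DMSO.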
structure (smiles),measurement,setting,value
CC(C)(C)c1cc(O)ccc1O,outcome,[1],inactive
same,outcome,[2],inactive
same,AC50,[3],1.84 µM (active) [middle of 5 runs]
same,AC50,[4],85.6 µM (active) and 25.9 µM (active) and 27.6 µM (active)
same,outcome,[4],inactive
same,outcome,[5],inactive
same,AC50,[6],14.4 µM (active)
same,outcome,[7],inactive
same,outcome,[8],inactive
same,outcome,[9],inactive
same,AC50,[10],16.8 µM (active)
same,AC50,[11],33.7 µM (active)
same,AC50,[12],35.8 µM (active)
same,outcome,[13],inactive
CCN1CCC2(CC1)COc1cc3c(cc12)N(C(=O)c1ccc(-c2ccc(-c4nnc(C)o4)cc2C)cc1)CC3,outcome,[14],inactive
same,outcome,[1],inactive
same,outcome,[2],inactive
same,outcome,[5],inactive
same,AC50,[6],54 µM (active)
same,outcome,[6],inactive
same,AC50,[7],8.53 µM (active)
same,AC50,[8],3.56 µM (active)
same,AC50,[9],7.61 µM (active)
same,outcome,[10],inactive
CCOP(=S)(OCC)SCSP(=S)(OCC)OCC,outcome,[14],inactive
same,outcome,[1],inactive
same,outcome,[2],inactive
same,AC50,[3],9.6 µM (active)
same,AC50,[4],46.6 µM (active)
same,outcome,[5],inactive
same,AC50,[6],5.5 µM (active)
same,outcome,[15],inactive
same,outcome,[10],inactive
ClC1(Cl)C2(Cl)C3(Cl)C4(Cl)C(Cl)(Cl)C5(Cl)C3(Cl)C1(Cl)C5(Cl)C24Cl (configuration not stated),outcome,[14],inactive
same,outcome,[1],inactive
same,outcome,[2],inactive
same,AC50,[16],1.22 µM (active)
same,outcome,[17],inactive
same,outcome,[5],inactive
same,outcome,[18],inactive
same,outcome,[7],inactive
same,outcome,[8],inactive
same,AC50,[9],0.346 µM (active)
same,outcome,[10],inactive
same,outcome,[19],inactive
same,outcome,[11],inactive
same,outcome,[13],inactive
Cn1sc(Cl)cc1=O,outcome,[14],inactive
same,AC50,[6],14.9 µM (active)
same,outcome,[15],inactive
same,AC50,[10],39.8 µM (active)
C=CC(=O)OCCCCCC(C)C,outcome,[14],inactive
same,outcome,[1],inactive
same,outcome,[2],inactive
same,outcome,[5],inactive
same,outcome,[10],inactive
COc1cc(-c2ccc(N)c(OC)c2)ccc1N,AC50,[14],95.5 µM (active)
same,outcome,[1],inactive
same,outcome,[2],inactive
same,outcome,[5],inactive
same,AC50,[6],52.6 µM (active) and 79.3 µM (active)
same,outcome,[15],inactive
same,AC50,[10],3.57 µM (active)
same,outcome,[10],inactive
CCC(=O)C(CC(C)N(C)C)(c1ccccc1)c1ccccc1 (configuration not stated),outcome,[14],inactive
same,outcome,[1],inactive
same,outcome,[2],inactive
same,AC50,[5],39 µM (active)
same,outcome,[10],inactive
CCCCCCCCc1ccc(O)cc1,outcome,[14],inactive
same,outcome,[1],inactive
same,outcome,[2],inactive
same,AC50,[3],6.82 µM (active)
same,AC50,[4],22.6 µM (active)
same,outcome,[5],inactive
same,AC50,[6],5.21 µM (active)
same,outcome,[10],inactive

# From PubChem BioAssay (EPA / NIEHS)
